Hits are enriched below; roughly 1.6% of the tested compounds scored in any of these assays.
HTR5A ag = HTR5A agonists in luminescence cell assay, primary screen, counter-screen for OPRM1-OPRD1 heterodimer agonist project, full-deck HTS. activation, % at 9.3 µM. cell-based. 340,000 tested, 0.61% active. 5-hydroxytryptamine receptor 5A (Homo sapiens), P47898; in the data active means activation mostly above about 9.5%, no sharp cut-off; inactive means mostly below about 7.6%
Target sequence (P47898 whole entry, looked up): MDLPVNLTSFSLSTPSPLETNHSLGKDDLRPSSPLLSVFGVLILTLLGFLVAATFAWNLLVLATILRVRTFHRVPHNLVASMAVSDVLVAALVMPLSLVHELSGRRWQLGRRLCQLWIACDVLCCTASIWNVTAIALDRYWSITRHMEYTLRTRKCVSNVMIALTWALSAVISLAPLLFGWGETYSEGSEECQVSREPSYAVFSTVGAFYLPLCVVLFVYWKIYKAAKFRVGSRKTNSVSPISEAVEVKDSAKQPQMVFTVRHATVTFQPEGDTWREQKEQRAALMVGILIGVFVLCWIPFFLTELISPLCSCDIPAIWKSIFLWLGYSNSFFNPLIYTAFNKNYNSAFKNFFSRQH
HTR2A ag = mouse Htr2a agonists via beta-arrestin recruitment, primary screen, cell-based, luminescence | CHO-K1 mHTR2A beta-arrestin complementation; percent of 30 µM serotonin response | 360,000 tested, 0.66% active | 5-hydroxytryptamine receptor 2A (Mus musculus), P35363 | activation, % at 7.6 µM | AID 624169, 2012;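 active means activation above a run cutoff, the mean activation of all tested compounds plus 3 SD, cut at about 14% in these data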
OPRM1-OPRD1 inv = inverse agonists of MOR-DOR heterodimerization, primary screen, cell-based, luminescence; inhibition, % at 9.3 µM; Mu-type opioid receptor (Homo sapiens) + Delta-type opioid receptor (Homo sapiens), …; 340,000 tested, 0.21% active; cell-based MOR-DOR heterodimer luminescence, inverse agonism; in the data active means inhibition above about 22%, passing the limit was not always enough
MOR-DOR ag = agonists of OPRM1-OPRD1 heterodimerization, primary screen, cell-based, luminescence. cells. 340,000 tested, 0.3% active. activation, % at 9.3 µM. AID 504326, 2011; in the data active means activation above about 18%
HTR5A inv ag = HTR5A inverse agonists in luminescence cell assay, primary screen, counter-screen for OPRM1-OPRD1 heterodimer inverse agonist project, full-deck HTS; HTR5A cell line, inverse agonism; inhibition, % at 9.3 µM; 340,000 tested, 0.083% active; in the data active means inhibition mostly above about 23%, no sharp cut-off; inactive means mostly below about 18%
MOR ag counter = OPRM1 agonists via beta-arrestin recruitment, confirmation, counter-screen for mouse HTR2A agonist project, cell-based, luminescence, single concentration; shares compounds with HTR2A ag; AID 624380, 2012; 2,300 tested, 5.3% active; U2OS OPRM1 beta-arrestin PathHunter; DMSO 0%, DAMGO 9.3 µM 100%; activation, % at 9.3 µM;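 active means mean activation above the mean of DMSO-only wells plus 3 SD, cut at about 0.5% in these data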
HTR2A ag conf = mouse HTR2A agonists, beta-arrestin recruitment, confirmation, cell-based, luminescence, CHO-K1 PathHunter, triplicate | shares compounds with HTR2A ag | DMSO 0%, 30 µM serotonin 100% | activation, % at 7.6 µM | 2,300 tested, 19% active;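 active means mean activation across triplicates above the hit threshold derived in the original primary screen, cut at about 15% in these data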
A number is an active result.

What do the screens show for `CCCNc1c(N)c(=O)oc2ccccc12`?
HTR5A ag: inactive; HTR2A ag: inactive; OPRM1-OPRD1 inv: inactive; MOR-DOR ag: inactive; HTR5A inv ag: inactive

How did COc1cc(NC(=O)c2ccco2)c(OC)cc1NC(=O)Nc1ccc(Cl)cc1 do in these assays?
HTR5A ag: inactive; HTR2A ag: 15; OPRM1-OPRD1 inv: inactive; MOR-DOR ag: inactive; HTR5A inv ag: inactive; MOR ag counter: inactive; HTR2A ag conf: inactive

What do the screens show for `O=C(O)C1CC1C(=O)N1CCN(c2ccc(Cl)c(Cl)c2)CC1` (stereo not drawn)?
HTR5A ag: inactive; HTR2A ag: 36; OPRM1-OPRD1 inv: inactive; MOR-DOR ag: inactive; HTR5A inv ag: inactive; MOR ag counter: inactive; HTR2A ag conf: 19

Results for COc1ccc(-c2csc(C(C)(O)c3ccncc3)n2)cc1OC (stereo not drawn) ?
HTR2A ag: inactive

Results for COc1ccc(NC(=O)c2cc([N+](=O)[O-])ccc2O)cc1 ?
HTR5A ag: inactive; HTR2A ag: 15; OPRM1-OPRD1 inv: inactive; MOR-DOR ag: inactive; HTR5A inv ag: inactive; MOR ag counter: inactive; HTR2A ag conf: inactive

What do the screens show for `NC(Cc1ccc(C(F)(F)F)cc1)c1csc(NC(=O)NCCc2ccccc2)n1` (stereo not drawn)?
HTR2A ag: inactive

What do the screens show for `Cc1cc(Cl)ccc1OCC(=O)OCC(=O)NC1CCCC1`?
HTR5A ag: inactive; HTR2A ag: 16; OPRM1-OPRD1 inv: inactive; MOR-DOR ag: inactive; HTR5A inv ag: inactive; MOR ag counter: 0.5; HTR2A ag conf: inactive

How did CCOC(=O)N1CCC(NC(=O)c2ccc3c(Cl)c4c(nc3c2)CCCC4)CC1 do in these assays?
HTR5A ag: inactive; HTR2A ag: 17.7; OPRM1-OPRD1 inv: inactive; MOR-DOR ag: inactive; HTR5A inv ag: inactive; MOR ag counter: inactive; HTR2A ag conf: inactive

What do the screens show for `CCC(=O)Nc1nnc(SCc2cccc(F)c2)s1`?
HTR5A ag: inactive; HTR2A ag: 21.2; OPRM1-OPRD1 inv: inactive; MOR-DOR ag: inactive; HTR5A inv ag: inactive; MOR ag counter: inactive; HTR2A ag conf: inactive

How did CCCCNC(=O)c1nc(C2CCN(S(=O)(=O)c3ccc(OC(F)(F)F)cc3)CC2)oc1-c1ccccc1 do in these assays?
HTR2A ag: inactive

How did Cc1ccc(Oc2ccc(NS(=O)(=O)c3cccc(C(=O)O)c3)cc2)cc1 do in these assays?
HTR5A ag: inactive; HTR2A ag: 15.4; OPRM1-OPRD1 inv: inactive; MOR-DOR ag: inactive; HTR5A inv ag: inactive; MOR ag counter: inactive; HTR2A ag conf: inactive

What do the screens show for `FC(F)(F)Oc1ccc(Nc2nc(N3CCOCC3)nc(N3CCOCC3)n2)cc1`?
HTR5A ag: inactive; HTR2A ag: 15; OPRM1-OPRD1 inv: inactive; MOR-DOR ag: inactive; HTR5A inv ag: inactive; MOR ag counter: inactive; HTR2A ag conf: inactive

What do the screens show for `O=C(Cc1ccccc1)NCC(=O)OCC(=O)c1ccc([N+](=O)[O-])cc1`?
HTR5A ag: inactive; HTR2A ag: inactive; OPRM1-OPRD1 inv: inactive; MOR-DOR ag: inactive; HTR5A inv ag: inactive

Results for COc1cccc(CNC(=O)[C@@H]2CCCN2)c1 ?
HTR2A ag: inactive

What do the screens show for `O=C(NCc1ccc(F)cc1)Nc1ccccc1`?
HTR5A ag: inactive; HTR2A ag: inactive; OPRM1-OPRD1 inv: inactive; MOR-DOR ag: inactive; HTR5A inv ag: inactive

What do the screens show for `CC1(C(=O)NC2CCCCCC2)CCN1C(=O)Cc1ccc(-c2ccccc2)cc1` (stereo not drawn)?
HTR2A ag: inactive

How did Cc1ccc(-c2csc(NC(=O)C3=NN(c4ccccc4)C(=O)CC3)n2)cc1 do in these assays?
HTR5A ag: inactive; HTR2A ag: 18; OPRM1-OPRD1 inv: inactive; MOR-DOR ag: inactive; HTR5A inv ag: inactive; MOR ag counter: inactive; HTR2A ag conf: inactive

How did CC(C)=CCn1c2ccc(NC(=S)NC3CC3)cc2c(=O)n1C do in these assays?
HTR2A ag: inactive

Results for Cc1cc(C)n(/N=C/c2ccc(O)cc2)c(=O)c1C#N ?
HTR5A ag: inactive; HTR2A ag: 20.3; OPRM1-OPRD1 inv: inactive; MOR-DOR ag: inactive; HTR5A inv ag: inactive; MOR ag counter: inactive; HTR2A ag conf: inactive

How did CCOc1ccc(-c2nnc3ccc(SCC(=O)Nc4nc5ccc(C)cc5s4)nn23)cc1 do in these assays?
HTR5A ag: inactive; HTR2A ag: 17; OPRM1-OPRD1 inv: inactive; MOR-DOR ag: inactive; HTR5A inv ag: inactive; MOR ag counter: inactive; HTR2A ag conf: inactive

Results for N#Cc1ccccc1S(=O)(=O)N1CCN(Cc2cc3c(cc2Br)OCCO3)CC1 ?
HTR2A ag: inactive

How did Cc1cccc(NC(=S)NNC(=O)c2nn(C)cc2Cl)c1 do in these assays?
HTR5A ag: inactive; HTR2A ag: inactive; OPRM1-OPRD1 inv: inactive; MOR-DOR ag: inactive; HTR5A inv ag: inactive

What do the screens show for `CCOCC(=O)Nc1nc2ccc(OCC)cc2s1`?
HTR5A ag: inactive; HTR2A ag: inactive; OPRM1-OPRD1 inv: inactive; MOR-DOR ag: inactive; HTR5A inv ag: inactive

Results for COc1ccc(/C=N/NC(=O)CCc2nc3ccccc3[nH]2)cc1 ?
HTR5A ag: inactive; HTR2A ag: 16; OPRM1-OPRD1 inv: inactive; MOR-DOR ag: inactive; HTR5A inv ag: inactive; MOR ag counter: inactive; HTR2A ag conf: inactive

Results for CCN1CCN(C(CNS(=O)(=O)c2ccc(OC)cc2)c2cccnc2)CC1 (stereo not drawn) ?
HTR5A ag: inactive; HTR2A ag: 14.7; OPRM1-OPRD1 inv: inactive; MOR-DOR ag: inactive; HTR5A inv ag: inactive; MOR ag counter: inactive; HTR2A ag conf: inactive

How did Cc1ccsc1C(=O)N1CCC1(C)C(=O)NS(=O)(=O)c1ccc(Br)cc1 (stereo not drawn) do in these assays?
HTR2A ag: inactive

Results for CCOC(=O)[C@]12CCC=C1N(Cc1ccco1)C(=O)[C@H](CC(=O)NCCc1ccccc1OC)C2 ?
HTR2A ag: inactive

Results for CC(C)[C@H](NC(=O)OC(C)(C)C)c1cc(C(=O)NC2CC2)c(N)s1 ?
HTR2A ag: inactive

How did CCc1nnc(NS(=O)(=O)c2ccc(NS(=O)(=O)c3ccccc3[N+](=O)[O-])cc2)s1 do in these assays?
HTR5A ag: inactive; HTR2A ag: inactive; OPRM1-OPRD1 inv: inactive; MOR-DOR ag: inactive; HTR5A inv ag: inactive

How did S=C(Nc1ccccc1Cl)NC1CCN(Cc2ccccc2)CC1 do in these assays?
HTR5A ag: inactive; HTR2A ag: inactive; OPRM1-OPRD1 inv: inactive; MOR-DOR ag: inactive; HTR5A inv ag: inactive

Results for O=C(CCN1C(=O)CC1c1ccco1)N1CCOCC1 (stereo not drawn) ?
HTR2A ag: inactive

Assay outcomes: PubChem BioAssay, The Scripps Research Institute Molecular Screening Center
